Experimental data taken from article PMC7862700, “An all-to-all approach to the identification of sequence-specific readers for epigenetic DNA modifications on cytosine”.

Assays:
Test in all cases: DAPPL (digital affinity profiling via proximity ligation, sequencing); 10 mM Tris-HCl pH 7.5, 50 mM NaCl, 1 mM DTT, 4% glycerol, room temperature, 30 min; GST-TFs on glutathione beads, 16-mer random dsDNA library, 0.1% formaldehyde crosslink after washing; high values mean tight binding
FLI1 = target: T1, FLI1 (Homo sapiens, UniProt Q01543 1-452); conditions: protein: recombinant; tags: N-terminal GST; dsDNA, one strand shown
T1 sequence: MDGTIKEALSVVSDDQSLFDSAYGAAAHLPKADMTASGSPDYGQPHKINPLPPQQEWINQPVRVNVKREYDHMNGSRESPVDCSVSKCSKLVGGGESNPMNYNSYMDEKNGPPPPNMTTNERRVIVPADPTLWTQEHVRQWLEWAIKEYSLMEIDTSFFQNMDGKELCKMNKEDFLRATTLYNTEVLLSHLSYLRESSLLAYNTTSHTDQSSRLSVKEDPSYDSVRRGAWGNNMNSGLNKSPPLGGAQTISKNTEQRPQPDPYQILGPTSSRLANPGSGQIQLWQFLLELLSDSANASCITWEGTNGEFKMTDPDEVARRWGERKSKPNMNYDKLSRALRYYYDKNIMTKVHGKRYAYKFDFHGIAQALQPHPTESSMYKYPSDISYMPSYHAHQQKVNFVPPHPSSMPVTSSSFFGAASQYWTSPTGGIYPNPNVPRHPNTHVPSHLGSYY
In short: (§1)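 A tag-only sample was pooled with DNA-barcoded human transcription factors that had been expressed in yeast as GST fusions and captured on glutathione beads. The pools were incubated for 30 min at room temperature with 200 nmole of a random double-stranded 16-mer DNA library in Tris/NaCl/DTT/glycerol buffer, then washed, crosslinked with 0.1% formaldehyde, proximity-ligated (BsaI/T4 ligase, 1 h, 37 °C), PCR-amplified and sequenced on an Illumina NextSeq500. Binding signal is each hexamer's read frequency for a factor divided by its frequency for the tag-only sample.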

ELK1 = target: T2, ELK1 (Homo sapiens, UniProt P19419 1-428); conditions: protein: recombinant; tags: N-terminal GST; dsDNA, one strand shown
T2 sequence: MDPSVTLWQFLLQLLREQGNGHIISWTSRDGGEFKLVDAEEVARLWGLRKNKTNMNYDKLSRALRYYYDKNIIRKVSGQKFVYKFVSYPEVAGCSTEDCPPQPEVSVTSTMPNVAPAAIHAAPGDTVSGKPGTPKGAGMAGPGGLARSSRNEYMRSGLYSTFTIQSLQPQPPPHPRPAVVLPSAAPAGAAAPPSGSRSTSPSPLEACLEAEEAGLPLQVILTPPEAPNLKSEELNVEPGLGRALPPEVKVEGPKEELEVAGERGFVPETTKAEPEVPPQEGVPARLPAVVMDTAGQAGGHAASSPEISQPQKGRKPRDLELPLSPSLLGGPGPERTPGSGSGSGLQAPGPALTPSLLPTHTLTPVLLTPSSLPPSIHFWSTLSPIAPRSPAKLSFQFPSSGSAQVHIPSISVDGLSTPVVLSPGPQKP
In short: as §1

GABPA = target: T3, GABPA (Homo sapiens, UniProt Q06546 1-454); conditions: protein: recombinant; tags: N-terminal GST; dsDNA, one strand shown
T3 sequence: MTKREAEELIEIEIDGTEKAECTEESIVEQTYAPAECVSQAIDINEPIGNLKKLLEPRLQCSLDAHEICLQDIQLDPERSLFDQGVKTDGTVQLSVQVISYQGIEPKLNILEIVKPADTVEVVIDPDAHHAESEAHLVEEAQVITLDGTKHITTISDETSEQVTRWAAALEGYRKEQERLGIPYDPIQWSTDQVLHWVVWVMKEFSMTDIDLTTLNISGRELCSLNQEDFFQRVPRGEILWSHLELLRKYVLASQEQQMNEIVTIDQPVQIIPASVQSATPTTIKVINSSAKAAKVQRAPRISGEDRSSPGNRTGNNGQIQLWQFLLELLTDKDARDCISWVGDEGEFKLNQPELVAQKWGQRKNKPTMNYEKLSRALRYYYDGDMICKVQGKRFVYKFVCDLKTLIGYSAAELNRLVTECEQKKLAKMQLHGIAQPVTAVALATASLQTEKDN
In short: as §1

ERG = target: T4, ERG (Homo sapiens, UniProt P11308 1-479); conditions: protein: recombinant; tags: N-terminal GST; dsDNA, one strand shown
T4 sequence: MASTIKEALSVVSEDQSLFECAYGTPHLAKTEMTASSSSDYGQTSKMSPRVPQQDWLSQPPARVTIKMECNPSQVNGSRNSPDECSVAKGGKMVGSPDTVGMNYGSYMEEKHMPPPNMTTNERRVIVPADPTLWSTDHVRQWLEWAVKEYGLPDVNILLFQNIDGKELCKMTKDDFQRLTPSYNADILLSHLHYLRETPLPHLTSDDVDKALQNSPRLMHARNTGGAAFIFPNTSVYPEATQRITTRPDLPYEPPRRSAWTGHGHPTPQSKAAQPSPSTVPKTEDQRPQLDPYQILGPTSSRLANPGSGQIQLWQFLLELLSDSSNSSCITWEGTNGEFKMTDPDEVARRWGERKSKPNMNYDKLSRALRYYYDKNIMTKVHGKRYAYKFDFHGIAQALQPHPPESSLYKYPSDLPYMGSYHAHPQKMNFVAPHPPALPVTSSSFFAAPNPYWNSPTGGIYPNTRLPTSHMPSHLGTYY
In short: as §1

ELF1 = ELF1 (Homo sapiens, UniProt P32519 1-619); conditions: protein: recombinant; tags: N-terminal GST; dsDNA, one strand shown
In short: as §1

EHF = target: T5, EHF (Homo sapiens, UniProt Q9NZC4 1-300); conditions: protein: recombinant; tags: N-terminal GST; dsDNA, one strand shown
T5 sequence: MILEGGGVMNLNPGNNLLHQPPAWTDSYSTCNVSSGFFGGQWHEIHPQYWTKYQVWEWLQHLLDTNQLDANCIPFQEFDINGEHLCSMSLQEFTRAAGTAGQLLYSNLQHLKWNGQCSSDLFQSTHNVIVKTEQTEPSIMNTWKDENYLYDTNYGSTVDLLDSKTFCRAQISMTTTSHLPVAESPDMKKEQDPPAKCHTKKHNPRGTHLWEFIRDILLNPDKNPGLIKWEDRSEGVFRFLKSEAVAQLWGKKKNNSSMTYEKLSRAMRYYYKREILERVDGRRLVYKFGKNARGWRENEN
In short: as §1

SPI1 = SPI1 (Homo sapiens, UniProt P17947 1-270); conditions: protein: recombinant; tags: N-terminal GST; dsDNA, one strand shown
In short: as §1

SPIB = SPIB (Homo sapiens, UniProt Q01892 1-262); conditions: protein: recombinant; tags: N-terminal GST; dsDNA, one strand shown
In short: as §1

ELK3 = target: T6, ELK3 (Homo sapiens, UniProt P41970 1-407); conditions: protein: recombinant; tags: N-terminal GST; dsDNA, one strand shown
T6 sequence: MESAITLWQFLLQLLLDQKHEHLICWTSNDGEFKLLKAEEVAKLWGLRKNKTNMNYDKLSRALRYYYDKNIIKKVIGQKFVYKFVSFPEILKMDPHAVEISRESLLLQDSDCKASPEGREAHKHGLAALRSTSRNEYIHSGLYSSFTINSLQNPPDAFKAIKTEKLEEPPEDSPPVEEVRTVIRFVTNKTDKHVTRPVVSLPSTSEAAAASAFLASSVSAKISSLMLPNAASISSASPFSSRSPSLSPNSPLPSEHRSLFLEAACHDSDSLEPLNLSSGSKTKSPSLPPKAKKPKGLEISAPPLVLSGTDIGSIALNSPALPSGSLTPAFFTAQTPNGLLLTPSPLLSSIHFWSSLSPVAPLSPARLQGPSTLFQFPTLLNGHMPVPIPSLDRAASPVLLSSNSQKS
In short: as §1

FEV = target: T7, FEV (Homo sapiens, UniProt Q99581 1-238); conditions: protein: recombinant; tags: N-terminal GST; dsDNA, one strand shown
T7 sequence: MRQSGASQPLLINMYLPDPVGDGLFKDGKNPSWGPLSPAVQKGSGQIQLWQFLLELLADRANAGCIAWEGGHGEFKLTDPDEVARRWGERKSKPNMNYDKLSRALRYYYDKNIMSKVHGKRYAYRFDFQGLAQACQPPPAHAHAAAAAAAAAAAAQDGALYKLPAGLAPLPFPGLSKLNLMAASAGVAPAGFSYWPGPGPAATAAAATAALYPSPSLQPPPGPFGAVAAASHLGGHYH
In short: as §1

ETV5 = ETV5 (Homo sapiens, UniProt P41161 1-510); conditions: protein: recombinant; tags: N-terminal GST; dsDNA, one strand shown
In short: as §1

HSF1 = HSF1 (Homo sapiens, UniProt Q00613 1-529); conditions: protein: recombinant; tags: N-terminal GST; chain copies: 3; dsDNA, one strand shown
In short: as §1

SPIC = target: T8, SPIC (Homo sapiens, UniProt Q8N5J4 1-248); conditions: protein: recombinant; tags: N-terminal GST; dsDNA, one strand shown
T8 sequence: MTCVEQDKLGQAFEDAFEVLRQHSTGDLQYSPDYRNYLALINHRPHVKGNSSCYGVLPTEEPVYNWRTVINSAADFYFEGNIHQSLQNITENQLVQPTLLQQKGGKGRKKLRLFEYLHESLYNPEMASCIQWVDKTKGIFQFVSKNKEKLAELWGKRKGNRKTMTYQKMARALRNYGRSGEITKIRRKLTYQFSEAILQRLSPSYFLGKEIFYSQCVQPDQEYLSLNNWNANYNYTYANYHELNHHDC
In short: as §1

ELF4 = ELF4 (Homo sapiens, UniProt Q99607 1-663); conditions: protein: recombinant; tags: N-terminal GST; dsDNA, one strand shown
In short: as §1

ELK4 = target: T9, ELK4 (Homo sapiens, UniProt P28324-2 1-405); conditions: protein: recombinant; tags: N-terminal GST; dsDNA, one strand shown
T9 sequence: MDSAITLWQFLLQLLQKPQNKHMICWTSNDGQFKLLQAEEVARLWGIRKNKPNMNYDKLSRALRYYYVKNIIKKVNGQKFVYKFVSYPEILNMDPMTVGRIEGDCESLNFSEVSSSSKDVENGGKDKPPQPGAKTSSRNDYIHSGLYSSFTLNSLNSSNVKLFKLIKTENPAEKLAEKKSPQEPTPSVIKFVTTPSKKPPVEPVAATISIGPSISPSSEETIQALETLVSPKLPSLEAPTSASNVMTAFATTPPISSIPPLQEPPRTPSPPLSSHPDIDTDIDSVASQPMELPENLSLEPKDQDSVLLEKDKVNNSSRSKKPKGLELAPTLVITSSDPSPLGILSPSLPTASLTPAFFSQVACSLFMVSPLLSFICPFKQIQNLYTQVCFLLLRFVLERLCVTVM
In short: as §1

ETV2 = target: T10, ETV2 (Homo sapiens, UniProt O00321 1-342); conditions: protein: recombinant; tags: N-terminal GST; dsDNA, one strand shown
T10 sequence: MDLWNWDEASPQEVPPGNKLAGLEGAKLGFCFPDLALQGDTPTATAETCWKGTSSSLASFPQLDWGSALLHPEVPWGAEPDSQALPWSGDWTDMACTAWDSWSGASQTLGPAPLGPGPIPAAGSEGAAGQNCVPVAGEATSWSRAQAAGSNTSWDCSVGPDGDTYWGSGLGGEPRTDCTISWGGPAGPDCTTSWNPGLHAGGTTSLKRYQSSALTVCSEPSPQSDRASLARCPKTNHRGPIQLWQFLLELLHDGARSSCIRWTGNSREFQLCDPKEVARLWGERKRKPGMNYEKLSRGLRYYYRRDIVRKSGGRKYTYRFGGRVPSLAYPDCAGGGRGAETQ
In short: as §1

ELF3 = target: T11, ELF3 (Homo sapiens, UniProt P78545 1-371); conditions: protein: recombinant; tags: N-terminal GST; dsDNA, one strand shown
T11 sequence: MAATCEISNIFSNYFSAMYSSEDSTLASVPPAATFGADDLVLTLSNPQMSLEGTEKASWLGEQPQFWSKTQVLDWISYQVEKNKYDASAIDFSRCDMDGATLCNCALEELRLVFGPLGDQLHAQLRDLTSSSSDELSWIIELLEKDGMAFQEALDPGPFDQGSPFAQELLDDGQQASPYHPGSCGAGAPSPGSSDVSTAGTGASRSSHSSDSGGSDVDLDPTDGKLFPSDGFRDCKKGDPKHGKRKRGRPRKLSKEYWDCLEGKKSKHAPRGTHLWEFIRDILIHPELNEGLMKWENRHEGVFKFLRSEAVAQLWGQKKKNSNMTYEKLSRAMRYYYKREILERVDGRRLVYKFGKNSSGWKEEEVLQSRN
In short: as §1

CRX = CRX (Homo sapiens, UniProt O43186 1-299); conditions: protein: recombinant; tags: N-terminal GST; dsDNA, one strand shown
In short: as §1

ETV1 = ETV1 (Homo sapiens, UniProt P50549 1-477); conditions: protein: recombinant; tags: N-terminal GST; dsDNA, one strand shown
In short: as §1

Sequence of ELF4 (Q99607 whole entry): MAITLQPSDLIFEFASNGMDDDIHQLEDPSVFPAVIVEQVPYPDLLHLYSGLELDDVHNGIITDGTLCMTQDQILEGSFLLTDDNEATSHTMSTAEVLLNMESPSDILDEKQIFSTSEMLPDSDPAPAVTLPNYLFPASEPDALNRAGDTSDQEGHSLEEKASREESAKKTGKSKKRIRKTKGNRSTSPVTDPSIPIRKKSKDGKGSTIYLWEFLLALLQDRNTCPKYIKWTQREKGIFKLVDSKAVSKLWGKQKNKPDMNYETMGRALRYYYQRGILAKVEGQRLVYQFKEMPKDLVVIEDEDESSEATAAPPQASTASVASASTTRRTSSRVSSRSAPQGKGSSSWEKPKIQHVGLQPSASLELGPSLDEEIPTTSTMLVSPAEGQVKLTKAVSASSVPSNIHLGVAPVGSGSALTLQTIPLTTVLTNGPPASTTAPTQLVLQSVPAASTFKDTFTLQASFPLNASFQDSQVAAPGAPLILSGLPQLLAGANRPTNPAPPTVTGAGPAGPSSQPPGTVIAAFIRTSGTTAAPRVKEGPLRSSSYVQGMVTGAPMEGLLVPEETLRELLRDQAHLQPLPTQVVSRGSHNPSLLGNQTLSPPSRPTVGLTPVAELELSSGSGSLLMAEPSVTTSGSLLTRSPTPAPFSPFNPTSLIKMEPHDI
Sequence of ELF1 (P32519 whole entry): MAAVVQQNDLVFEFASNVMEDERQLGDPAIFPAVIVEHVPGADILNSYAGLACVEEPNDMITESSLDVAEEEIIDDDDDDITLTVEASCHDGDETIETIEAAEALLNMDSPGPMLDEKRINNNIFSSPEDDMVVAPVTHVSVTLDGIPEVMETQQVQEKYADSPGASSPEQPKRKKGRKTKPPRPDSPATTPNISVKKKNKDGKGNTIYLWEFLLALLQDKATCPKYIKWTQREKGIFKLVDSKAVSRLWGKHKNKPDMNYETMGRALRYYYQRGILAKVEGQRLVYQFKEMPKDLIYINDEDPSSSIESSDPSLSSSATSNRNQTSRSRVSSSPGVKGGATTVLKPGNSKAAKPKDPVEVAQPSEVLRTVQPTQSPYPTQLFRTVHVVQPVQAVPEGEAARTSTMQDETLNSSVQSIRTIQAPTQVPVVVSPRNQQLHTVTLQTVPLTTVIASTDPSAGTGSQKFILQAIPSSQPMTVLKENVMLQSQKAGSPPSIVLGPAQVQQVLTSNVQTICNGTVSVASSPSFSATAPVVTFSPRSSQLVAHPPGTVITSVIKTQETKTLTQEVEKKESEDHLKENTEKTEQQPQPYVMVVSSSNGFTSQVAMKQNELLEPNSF
Sequence of ETV5 (P41161 whole entry): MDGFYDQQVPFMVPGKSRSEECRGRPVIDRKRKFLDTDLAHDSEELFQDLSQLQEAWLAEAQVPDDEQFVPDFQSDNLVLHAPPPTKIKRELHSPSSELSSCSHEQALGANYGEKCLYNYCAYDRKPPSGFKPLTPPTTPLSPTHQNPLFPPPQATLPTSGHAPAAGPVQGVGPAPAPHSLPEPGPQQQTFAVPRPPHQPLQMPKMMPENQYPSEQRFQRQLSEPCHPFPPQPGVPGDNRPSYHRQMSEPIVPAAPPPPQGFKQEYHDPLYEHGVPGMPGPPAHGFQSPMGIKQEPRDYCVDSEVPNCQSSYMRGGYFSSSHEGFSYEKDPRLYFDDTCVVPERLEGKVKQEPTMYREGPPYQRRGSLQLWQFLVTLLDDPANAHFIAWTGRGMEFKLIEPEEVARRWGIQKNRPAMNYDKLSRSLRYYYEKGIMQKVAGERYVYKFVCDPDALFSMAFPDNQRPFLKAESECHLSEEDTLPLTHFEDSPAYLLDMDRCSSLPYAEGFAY
Sequence of CRX (O43186 whole entry): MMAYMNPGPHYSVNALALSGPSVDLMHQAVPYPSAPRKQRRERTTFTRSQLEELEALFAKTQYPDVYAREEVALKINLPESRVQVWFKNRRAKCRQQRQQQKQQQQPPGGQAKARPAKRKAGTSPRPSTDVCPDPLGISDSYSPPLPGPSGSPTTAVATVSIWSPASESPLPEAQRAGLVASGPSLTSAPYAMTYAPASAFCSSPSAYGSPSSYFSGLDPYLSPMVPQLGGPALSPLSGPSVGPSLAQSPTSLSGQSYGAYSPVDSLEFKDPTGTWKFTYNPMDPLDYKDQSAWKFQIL
Sequence of HSF1 (Q00613 whole entry): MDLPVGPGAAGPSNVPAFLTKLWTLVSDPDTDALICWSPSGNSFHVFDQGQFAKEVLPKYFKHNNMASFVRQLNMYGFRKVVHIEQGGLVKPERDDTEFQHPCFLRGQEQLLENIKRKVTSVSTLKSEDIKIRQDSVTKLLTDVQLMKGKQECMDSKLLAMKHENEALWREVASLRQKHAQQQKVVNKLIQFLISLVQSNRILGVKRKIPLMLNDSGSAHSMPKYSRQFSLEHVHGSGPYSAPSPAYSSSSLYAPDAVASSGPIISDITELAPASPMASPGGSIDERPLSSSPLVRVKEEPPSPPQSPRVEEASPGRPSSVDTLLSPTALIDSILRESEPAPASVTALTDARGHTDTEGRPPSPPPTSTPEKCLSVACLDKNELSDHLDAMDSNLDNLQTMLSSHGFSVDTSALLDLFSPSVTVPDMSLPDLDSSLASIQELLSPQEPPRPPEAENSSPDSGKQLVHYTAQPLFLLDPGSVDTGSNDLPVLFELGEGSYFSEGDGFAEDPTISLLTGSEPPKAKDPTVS
Sequence of SPIB (Q01892 whole entry): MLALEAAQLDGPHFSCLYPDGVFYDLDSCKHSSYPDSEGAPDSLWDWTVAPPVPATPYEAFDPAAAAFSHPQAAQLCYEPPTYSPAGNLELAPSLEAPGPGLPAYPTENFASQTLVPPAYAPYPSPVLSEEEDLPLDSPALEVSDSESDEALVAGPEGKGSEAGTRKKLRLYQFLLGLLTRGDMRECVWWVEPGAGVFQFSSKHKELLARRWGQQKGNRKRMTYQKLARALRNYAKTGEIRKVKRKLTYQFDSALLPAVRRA
Sequence of ETV1 (P50549 whole entry): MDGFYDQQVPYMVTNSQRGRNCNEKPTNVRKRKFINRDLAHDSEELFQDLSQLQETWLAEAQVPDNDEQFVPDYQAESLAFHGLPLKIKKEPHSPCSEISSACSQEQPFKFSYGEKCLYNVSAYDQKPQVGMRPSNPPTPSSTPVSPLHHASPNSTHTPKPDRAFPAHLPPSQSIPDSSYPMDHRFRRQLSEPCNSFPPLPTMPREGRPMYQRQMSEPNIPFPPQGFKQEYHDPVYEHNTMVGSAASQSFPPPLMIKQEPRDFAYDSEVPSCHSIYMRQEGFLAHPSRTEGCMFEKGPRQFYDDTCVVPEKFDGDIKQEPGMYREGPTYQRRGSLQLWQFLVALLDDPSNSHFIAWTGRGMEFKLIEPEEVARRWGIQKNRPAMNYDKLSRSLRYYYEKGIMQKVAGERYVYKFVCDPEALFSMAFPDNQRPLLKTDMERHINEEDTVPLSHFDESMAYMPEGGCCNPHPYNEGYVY

CCCGCC
binding signal (FLI1): 1.46 fold enrichment (6-mer frequency, TF over GST control) | binding signal (ELK1): 1.75 fold enrichment (6-mer frequency, TF over GST control) | binding signal (GABPA): 1.57 fold enrichment (6-mer frequency, TF over GST control) | binding signal (ERG): 1.5 fold enrichment (6-mer frequency, TF over GST control) | binding signal (ELF1): 1.58 fold enrichment (6-mer frequency, TF over GST control) | binding signal (EHF): 1.53 fold enrichment (6-mer frequency, TF over GST control) | binding signal (SPI1): 1.44 fold enrichment (6-mer frequency, TF over GST control) | binding signal (SPIB): 1.31 fold enrichment (6-mer frequency, TF over GST control) | binding signal (ELK3): 1.63 fold enrichment (6-mer frequency, TF over GST control) | binding signal (FEV): 1.5 fold enrichment (6-mer frequency, TF over GST control) | binding signal (ETV5): 1.31 fold enrichment (6-mer frequency, TF over GST control) | binding signal (HSF1): 1.17 fold enrichment (6-mer frequency, TF over GST control) | binding signal (SPIC): 1.67 fold enrichment (6-mer frequency, TF over GST control) | binding signal (ELF4): 1.66 fold enrichment (6-mer frequency, TF over GST control) | binding signal (ELK4): 1.43 fold enrichment (6-mer frequency, TF over GST control) | binding signal (ETV2): 1.6 fold enrichment (6-mer frequency, TF over GST control) | binding signal (ELF3): 1.45 fold enrichment (6-mer frequency, TF over GST control) | binding signal (CRX): 1.21 fold enrichment (6-mer frequency, TF over GST control) | binding signal (ETV1): 1.5 fold enrichment (6-mer frequency, TF over GST control)
